# Measurements taken from ChEMBL document CHEMBL4513135, “CO-ADD screening of IQOG CSIS (Spain) compounds”.
# “And” between values parts separate entries of the source, which are not always exact repeats. Identical values can stand only once. Results with a measured potency or affinity are listed apart.
# Columns and labels:
# [1] = test system: Staphylococcus aureus; conditions: Concentration 32 ug.mL-1, ASSAY_TEST Inhibition of Bacterial Growth, detection method Absorption (OD600), MEDIA CAMHB, plate type 384well, NBS, CORNING #3640, time 18 hr
# [2] = test system: Escherichia coli; conditions: Concentration 32 ug.mL-1, ASSAY_TEST Inhibition of Bacterial Growth, detection method Absorption (OD600), MEDIA CAMHB, plate type 384well, NBS, CORNING #3640, time 18 hr
SMILES,Inhibition [1] [%],Inhibition [2] [%],Inhibition ([1]; 32 ug/mL),Inhibition ([2]; 32 ug/mL)
N#C/C(=C\c1ccccc1Cl)C(=O)c1ccccc1,33.12,20.31,–,–
COc1ccc2nc(Cl)c(C=O)cc2c1,–,–,19.77% and 20.88%,18.53% and 18.96%
N#Cc1cc(C#N)c(NCCC2CCN(Cc3ccccc3)CC2)nc1N,49.11,-25.69,–,–
NNC(=O)c1c[nH]c2ccc(OCc3ccccc3)cc12,2.88,0.02,–,–
C#CCN(C)c1nc(NCCCCC2CCN(Cc3ccccc3)CC2)c(C#N)cc1C#N,0.89,-7.65,–,–
N#Cc1cccnc1N,27.07,-3.89,–,–
N#Cc1cc(C#N)c(NCCCCC2CCN(Cc3ccccc3)CC2)nc1N,36.38,-9.24,–,–
CCCC(C)NNC(=O)Cc1c[nH]c2ccccc12 (stereo unspecified),1.02,-9.25,–,–
O=C1SC(SCc2ccccc2)=NC1=Cc1ccccc1,6.82,1.82,–,–
CC(=O)Oc1ccc(C=C2N=C(C)OC2=O)cc1,8.81,9.02,–,–
Cc1ccc(C(O)SNNc2nc(C)nc3c2c(C)nn3-c2ccccc2)cc1 (stereo unspecified),4.03,5.46,–,–
CCOC(=O)/C(C#N)=C\c1ccc(Cl)cc1,19.96,11.69,–,–
COC1=C(C#N)CC(C)C(=O)N1 (stereo unspecified),16.96,-13.94,–,–
O=C(O)c1c[nH]c2ccccc12,-3.47,-2.29,–,–
COc1ccc(CNNC(=O)c2cc3ccccc3[nH]2)cc1O,5.63,2.63,–,–
O=C(Cc1c[nH]c2ccccc12)NN=Cc1ccccc1,3.3,-3.03,–,–
COC1=C(C#N)CCC(=O)N1,33.45,-6.96,–,–
Cn1c(C(=O)N2CCOCC2)cc2cc(OCCCC3CCN(Cc4ccccc4)CC3)ccc21,23.07,-10.59,–,–
O=C(N/N=C/c1cccc(Cl)c1)c1cc2ccccc2[nH]1,-16.68,-12.27,–,–
Nc1c2c(nc3c1C(c1ccc([N+](=O)[O-])cc1)c1c(ccc4ccccc14)O3)CCCC2 (stereo unspecified),18.24,7.89,–,–
N#CC1=C(Cl)Oc2c(ccc3ccccc23)C1c1ccccc1 (stereo unspecified),14.99,-36.62,–,–

SMILES,Inhibition [1] [%],Inhibition [2] [%],Inhibition ([1]; 32 ug/mL),Inhibition ([2]; 32 ug/mL)
CC1(C)OS(=O)(=O)C2=C1NC(N)=C(C#N)C2c1ccccc1 (stereo unspecified),8.23,10.42,–,–
CCOC(=O)c1c(C)nc(N)c(C#N)c1-c1cccs1,5.52,-18.22,–,–
O=C1OC(c2ccc([N+](=O)[O-])cc2)=NC1=Cc1ccccc1,12.67,13.11,–,–
CC1(C)OC(=O)C(=Cc2ccc([N+](=O)[O-])cc2)C(=O)O1,28.78,10.5,–,–
CC1Cc2c(Br)nc3nc4c(c(N)c3c2NC1=O)CCCC4 (stereo unspecified),27.55,-12.78,–,–
N#CC1(Br)C(=NBr)Oc2c(ccc3ccccc23)C1c1cccc([N+](=O)[O-])c1 (stereo unspecified),34.66,-14.11,–,–
CCOC(=O)/C(=C\c1ccccc1)C(=O)c1ccccc1,9.55,10.95,–,–
Cl.ClCCCN1CCCCC1,19.47,17.01,–,–
N#Cc1cc(C#N)c(N2CCC(Cc3ccccc3)CC2)nc1N,-2.68,-8.44,–,–
COc1cc(C2c3ccc4ccccc4c3Oc3nc4c(c(N)c32)CCCC4)ccc1O.Cl (stereo unspecified),-4.49,-1.18,–,–
COc1cccc(-c2c(C#N)c(=O)oc3c2ccc2ccccc23)c1,13.24,14.42,–,–
CCOC(=O)C1=C(C)OC(N)=C(C#N)C1c1ccc(F)cc1 (stereo unspecified),19.76,-10.2,–,–
C#CCN(C)c1nc(NCCCC2CCN(Cc3ccccc3)CC2)c(C#N)cc1C#N,1.12,-10.35,–,–
Clc1ccc(-c2cn3ccccc3n2)cc1,13.75,15.37,–,–
C#CCNc1ccc(Cl)nn1,21.22,-28.17,–,–
Cc1nc(NCc2ccccc2)c2cnn(-c3ccccc3)c2n1,7.38,5.64,–,–
COc1ccc2c(c1)cc(C(=O)O)n2C,20.8,-7.03,–,–
N#Cc1c(N)nc(NCCCCC2CCN(Cc3ccccc3)CC2)c(C#N)c1-c1ccccc1,9.74,-1.09,–,–
CC(=O)CC(=O)N1[C@@H]2C[C@H]3CCC2(CS1(=O)=O)C3(C)C,27.16,7.75,–,–
COc1ccc2c(c1)cc(CN)n2C,13.26,5.66,–,–
COc1ccc2cc(C3C4=C(CC(C)(C)CC4=O)Oc4nc5c(c(N)c43)CCCCC5)c(Cl)nc2c1 (stereo unspecified),27.31,12.92,–,–

SMILES,Inhibition [1] [%],Inhibition [2] [%],Inhibition ([1]; 32 ug/mL),Inhibition ([2]; 32 ug/mL)
CC#CCN(C)Cc1cc2cc(OCc3ccccc3)ccc2n1C.O=C(O)C(=O)O,7.01,5.45,–,–
N#Cc1c(N)nc(NCCCC2CCN(Cc3ccccc3)CC2)c(C#N)c1-c1ccccc1,56.22,-16.73,–,–
C#CCNc1nc(Cl)c(C#N)c(-c2ccccc2)c1C#N,4.06,10.8,–,–
Cc1[nH]nc2c1C(c1cccc([N+](=O)[O-])c1)C(C#N)=C(N)O2 (stereo unspecified),7.57,4.04,–,–
N#C[C@]1(Br)C(=N)Oc2ccc3ccccc3c2[C@@H]1c1ccc([N+](=O)[O-])cc1,26.21,11.8,–,–
N#Cc1c(Cl)nc(N2CCCCC2)c(C#N)c1-c1ccccc1,-12.16,17.72,–,–
O=C1NC(=O)C(=Cc2ccccc2)N1,16.19,11.12,–,–
CN(C)c1nc(N)c(C#N)c(-c2ccccc2)c1C#N,7.52,0.57,–,–
COC(=O)C(NC(=O)c1ccccc1)=C(C)c1ccccc1,11.03,2.63,–,–
CC(=O)Oc1ccc(C=C2N=C(c3ccccc3)OC2=O)c(OC(C)=O)c1,7.39,7.35,–,–
COc1ccc(-c2cc(-c3cc4ccc(OC)cc4nc3Cl)cc(=O)[nH]2)cc1,18.65,-13.67,–,–
CCOC(=O)c1cc2cc(OCc3ccccc3)ccc2[nH]1,7.82,5.9,–,–
N#Cc1c(N)nc(N2CCOCC2)c(C#N)c1-c1ccccc1,7.58,0.53,–,–
N#Cc1c(N)nc(NC2CCN(Cc3ccccc3)CC2)c(C#N)c1-c1ccccc1,33.89,-2.79,–,–
NNC(=O)C1(NC(=O)c2ccccc2)CC1c1cccc(O)c1 (stereo unspecified),12.61,5.57,–,–
CC(=O)Oc1cccc(C=C2N=C(c3ccccc3)OC2=O)c1,11,13.2,–,–
CCOc1nc2nc(CCc3ccccc3)ccc2c(-c2ccccc2)c1C#N,14.64,-39.9,–,–
CCOC(=O)C1=C(C)OC(N)=C(C#N)C1c1ccccc1 (stereo unspecified),25.42,-7.58,–,–
O=C(N[C@H]1CC[C@H](O)CC1)c1ccccc1,23.34,-10.8,–,–
C#CCN(C)Cc1cc2cc(OCCCCC3CCN(Cc4ccccc4)CC3)ccc2n1C.Cl,41,-14.71,–,–
CC(=O)N1CC(=O)NC1=S,18.21,15.12,–,–

SMILES,Inhibition [1] [%],Inhibition [2] [%],Inhibition ([1]; 32 ug/mL),Inhibition ([2]; 32 ug/mL)
CCOC(=O)C1=C(C)Nc2nc3c(c(N)c2C1c1cccc(OC)c1)CCCC3 (stereo unspecified),17.18,-19.26,–,–
C=C1CN(C)c2c(C#N)c(-c3ccccc3)c(C#N)c(=O)n21,8.64,-1.97,–,–
C#CCN(C)Cc1cc2cc(OCCC3CCN(Cc4ccccc4)CC3)ccc2n1C.Cl,28.43,-29.82,–,–
Cn1cc(C(=O)NN)c2ccccc21,4.01,20.35,–,–
O=C1OC(c2ccccc2)=NC1=Cc1ccc([N+](=O)[O-])cc1,5.7,7.71,–,–
COc1ccccc1-c1c(C#N)c(=O)oc2c1ccc1ccccc12,27.34,19.18,–,–
Cc1ccc(C2CC2(N)C(=O)O)cc1.Cl (stereo unspecified),8.71,6.19,–,–
COc1ccc(C2c3ccc4ccccc4c3Oc3nc4c(c(N)c32)CCCC4)c(OC)c1 (stereo unspecified),-6.11,-4.44,–,–
Cc1nc2c(cc1C#N)c(N)nn2C,30.49,0.08,–,–
COc1ccc(C2C(C#N)=C(N)Oc3ccc4ccccc4c32)cc1 (stereo unspecified),37.68,-4.54,–,–
COc1ccc(C2c3c(ccc4ccccc34)OC(=N)C2(Br)C#N)cc1 (stereo unspecified),26.69,-14.26,–,–
C#CCN(C)c1nc(NCCC2CCN(Cc3ccccc3)CC2)c(C#N)cc1C#N.Cl,16.92,-3.04,–,–
CCC(CC)NNC(=O)c1cc2ccccc2n1C,11.92,13.68,–,–
N#CC1(Br)C(=NBr)Oc2ccc3ccccc3c2C1c1ccccc1[N+](=O)[O-] (stereo unspecified),23.03,-25.63,–,–
Cl.ClCCCCCN1CCCCC1,7.58,1.26,–,–
CC(=O)NC=C1C(=O)OC(C)(C)OC1=O,14.96,11.61,–,–
N#CC1(Br)C(=N)Oc2ccc3ccccc3c2C1c1ccccc1 (stereo unspecified),–,–,27.29% and 36.87%,-8.37% and -7.39%
N#Cc1c(N)nc(N2CCCCC2)c(C#N)c1-c1ccccc1,14.68,-11.69,–,–
CCOC(=O)C1=C(C)OC(N)=C(C#N)C1c1ccncc1 (stereo unspecified),26.79,-33.19,–,–
C#CCN(C)c1cc(Cl)nc(N)n1,26.35,-8.33,–,–
